Reference: PMC5540273 (PLoS ONE, 2017)

tested on: NEK7; details: concentration: 1 μM, replicates: in singlicate; n = 1
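Further: KINOMEscan kinase panel screen.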

Row | Structure (SMILES) | %Inh [%]
1 | CN1CCN(Cc2ccc(NC(=O)Nc3ccc(N(C)c4ccnc(Nc5ccc(CS(C)(=O)=O)cc5)n4)cc3)cc2)CC1.Cl [GW827654] | 30
2 | COc1cccc(-c2nc(-c3ccccc3)[nH]c2-c2ccncc2)c1 [SB-610250] | 0
3 | CN(C)CCNS(=O)(=O)c1ccc(-c2ccnc3[nH]ccc23)cc1 [GSK977620] | 0
4 | N#CC1(c2cccc(C(=O)Nc3cccc(Oc4ccc5nc(NC(=O)C6CC6)sc5n4)c3)c2)CC1 | 0
5 | CCNC(=O)/C=C/c1n[nH]c2cc(Sc3ccccc3C(=O)NC)ccc12 | 0
6 | CCn1cnc2c(NCc3ccccc3)ncnc21 [SKF-96418] | 0
7 | CN(c1ccc2c(c1)nc(NCc1ccccc1)n2C)c1ccnc(Nc2ccc(CS(C)(=O)=O)cc2)n1.Cl [GW811603] | 8
8 | Cl.O=C(Nc1ccc(Oc2ccc3[nH]c(NC(=O)c4ccco4)nc3c2)cc1)Nc1cc(C(F)(F)F)ccc1F [GW683134] | 0
9 | Nc1ncc(-c2cn[nH]c2)c2scc(-c3ccc4c(c3)CCN4C(=O)Cc3ccccc3)c12 [GSK2593067] | 0
10 | Cc1ccc(NC(=O)c2ccc(Cl)c(Cl)c2)cc1-c1ccc(C(=O)Nc2ccncc2)cc1 [GSK1398460] | 0
11 | COC(=O)Nc1nc2ccc(Oc3ccc(NC(=O)Nc4cc(C(F)(F)F)ccc4F)cc3)cc2[nH]1.Cl [GW654607] | 19
12 | COc1ccc(C)c(Nc2ccnc(Nc3ccc(-c4cnc[nH]4)cc3)n2)c1.Cl [GW784041] | 4
13 | CCNc1nccc(-c2c(-c3ccc(F)cc3)ncn2C2CCN(C)CC2)n1 | 1
14 | CS(=O)(=O)c1cccc(CNc2nc(Nc3ccc4c(c3)CCC(=O)N4)ncc2C(F)(F)F)c1 | 0
15 | Cc1ccc(NC(=O)c2ccnc(N3CCCCC3)c2)cc1-c1ccc(C(=O)NCC2CC2)cc1 [GW775610] | 8
16 | CN(C)c1ncnc2nc[nH]c12 [SKF-31736] | 0
17 | Cc1ccc(Nc2ccnc(Nc3ccc(C)c(F)c3)n2)cc1O.Cl [GW582868] | 0
18 | Cc1ccc(O)cc1Nc1ccnc2ccc(C(C)(C)C)cc12 [GW856805] | 25
19 | Cn1cc(-c2ccc3c(c2)CCN3C(=O)Cc2cc(F)cc(C(F)(F)F)c2)c2c(N)ncnc21 [GSK2635225] | 0

Row | Structure (SMILES) | %Inh [%]
20 | CN(c1ccc(F)c(NC(=O)c2cccc(OC(C)(C)C#N)c2Cl)c1)c1ccc2nc(NC(=O)C3CC3)sc2n1 | 8
21 | CC(C)NCC(Cc1ccccc1)NC(=O)c1cc(Br)c(-c2ccnc3[nH]ccc23)s1.Cl.Cl (stereo not shown) [GSK1383281] | 0
22 | CCOc1nccc(-c2c(-c3ccc(F)cc3)ncn2C2CCNCC2)n1 [SB-249175] | 10
23 | CN(C)CCOc1ccc(-c2cc(-c3ccc(Cl)c(O)c3)c(-c3ccncc3)[nH]2)cc1.Cl.Cl [SB-684387] | 0
24 | O=C(O)C(F)(F)F.O=c1[nH]ccc2nc(N[C@@H]3CCNC3)nc(Nc3cc(Cl)cc(Cl)c3)c12 [GSK2188764] | 13
25 | CNc1nccc(-c2ccc3c(N)n[nH]c3c2)n1 [GSK2206003] | 0
26 | CC(C)c1nc(-c2ccc(F)c(NS(=O)(=O)c3c(F)cccc3F)c2)c(-c2ccnc(Nc3ccc(N4CCOCC4)nc3)n2)s1 [GSK1804250] | 8
27 | Cc1ccc(-c2ccc3occ(-c4ccc(S(C)=O)cc4)c3c2)nn1 (stereo not shown) | 0
28 | Nc1ncnc2scc(-c3ccc(NC(=O)Cc4cc(F)ccc4F)cc3)c12.O=C(O)C(F)(F)F [SB-731254-M] | 0
29 | COc1cc(Nc2nccc(N3CCC(NC(=O)Nc4ccc5c(c4)OCO5)C3)n2)cc(OC)c1OC (stereo not shown) [GSK1379766] | 29
30 | O=C(Nc1n[nH]c2cc(-c3cccs3)ccc12)C1CC1 [SB-731284] | 0
31 | Fc1cc(Cl)ccc1Nc1ccnc2cc(-c3ccc(CN4CCSCC4)o3)ccc12 [GW560106] | 0
32 | COc1cccc(CC(=O)N2CCc3cc(-c4cn(C)c5ncnc(N)c45)ccc32)c1 [GSK2608899] | 11
33 | COc1ccc(C2=C(Nc3cccc(O)c3)C(=O)NC2=O)cc1 [SB-390766] | 0
34 | Cc1ccc(O)cc1Nc1ccnc2cc(-c3ccc(CN4CCCCC4)o3)ccc12 [GW557777] | 9
35 | Cc1ccc(C)c(NC(=O)Nc2ccc(C)c(-c3ccc(C(=O)Nc4ccncc4)cc3)c2)c1 [GSK1398473] | 0
36 | Cc1cc(-c2ccnc(Nc3cccc(C#N)c3)n2)cc(C)c1O [GSK1440913] | 0
37 | Nc1ncc(-c2ccc3nccc(-c4ccncc4)c3c2)cc1S(=O)(=O)N1CCCCC1 [GSK1693850] | 0
